In PubChem BioAssay AID1852 (Sanford-Burnham Center for Chemical Genomics, 2009):
Screen size: about 2,500 compounds; about 1,100 (44%) were called active. The set was probably picked from earlier hits. This is one part of the list. Unmarked numbers belong to inactive results.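 Rule for the calls: active = inhibition above 50% at 4 µM in the single-point screen; inactive = inhibition of 50% or less.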

Assay: TNF-a-driven NF-kB reporter inhibitors, primary screen, selectivity assay for NOD1/NOD2 signaling inhibitor project, cell-based, HEK293T NF-kB-Luc, luminescence (AID 1852)
Conditions: TNF-a induced, 14 h, at 4 µM, stronger effect = higher value

SMILES | inhibition
CCn1c(SCC(=O)N2CCC(C)CC2)nc2c(c1=O)SCC2 | 1.5%
CN(C)c1ccc(C(C(=O)NCc2ccccc2)N(Cc2ccco2)C(=O)c2snc(C(N)=O)c2N)cc1 (configuration not stated) | 11.8%
Cc1[nH]n(-c2cccc(Cl)c2)c(=O)c1-c1ccc(Cl)cc1 | 51.9% (active)
O=C(Cn1ncc(Cl)c(Cl)c1=O)N1CCc2ccccc21 | 73% (active)
CCCNc1c(NS(=O)(=O)c2ccc(Br)cc2)c(=O)oc2ccccc12 | 11.2%
COc1ccc(O)c(-c2[nH]ncc2C(=O)c2ccccc2)c1 | 9.4%
COC(=O)c1sccc1NC(=O)CSc1ccccc1NS(=O)(=O)c1cc(Cl)ccc1Cl | 39%
O=[N+]([O-])c1ccc(O)c(/C=N/Nc2ncnc3c2cnn3-c2ccccc2)c1 | 46.3%
O=C(Nc1sc2c(c1C(=O)O)CCCC2)c1ccccc1Cl | 25%
N=C1S/C(=C\c2ccco2)C(=O)N1c1nccs1 | 105% (active)
Cc1nc(N2CCC(C)CC2)c2c(C)c(C(=O)Nc3cc(F)ccc3C)sc2n1 | -61.2%
COc1cc(Cl)c(C)cc1NC(=O)CN(C)Cc1cccc(OC)c1OC | 57.5% (active)
O=C(N/N=C/c1ccccn1)c1sc2ccccc2c1Cl | 85.8% (active)
COc1cccc(C(C)NC(=O)Nc2ccccc2Cl)c1 (configuration not stated) | 37.3%
O=C(OCn1ncc(Cl)c(Cl)c1=O)c1cccc(C(F)(F)F)c1 | 43%
Cc1ccc(-n2c(C)cc(/C=c3/sc4nc5ccccc5n4c3=O)c2C)cc1 | -32%
O=[N+]([O-])c1ccc(N/N=C/c2sc(N3CCOCC3)nc2-c2ccccc2)c(S(=O)(=O)Nc2ccccc2Cl)c1 | 88.5% (active)
CC(CN1CCOCC1)OC(=O)Cc1ccc(Cl)cc1 (configuration not stated) | 12.4%
N#C/C(=C\C=C\c1ccccc1[N+](=O)[O-])C(=O)NC1CCCCC1 | 61.6% (active)
Cc1nc([N+](=O)[O-])c(Br)n1CC(=O)c1ccc2ccccc2c1 | 25.6%
Oc1c(CN2CCc3ccccc3C2)cc(Cl)c2cccnc12 | 101% (active)
O=c1cc(-c2ccccc2)nc2cc(-c3ccc(Br)cc3)[nH]n12 | 38.7%
Cc1csc(NC(=O)C2CC(=O)N(c3ccc(C)c(C)c3)C2)n1 (configuration not stated) | -11.9%
O=C(Nc1ccccc1Cl)/C(Cl)=C(\Cl)S(=O)c1ccccc1 (configuration not stated) | 107% (active)
Cc1c(C)n(Cc2ccccc2)c2ncnc(Cl)c12 | 42.6%

SMILES | inhibition
O=C(Nc1nc2c(F)cc(F)cc2s1)c1ccc([N+](=O)[O-])o1 | -4%
COC(=O)c1ccc2c(c1)C(C)(C)C(/C=C/c1ccc(O)cc1)=[N+]2C | 60.8% (active)
O=[N+]([O-])c1ccc(Oc2cccc(F)c2)c2ccncc12 | 42.3%
O=c1cc(CSc2nnc(-c3cccs3)n2Cc2ccccc2)nc2sc3ccccc3n12 | 88.7% (active)
O=C(NCCc1ccccc1)C(c1cccs1)N(C(=O)CCl)c1ccc(Cl)cc1 (configuration not stated) | 24.6%
COc1ccc(CCNc2cc(N3CCN(C(=O)c4ccccc4F)CC3)ccc2[N+](=O)[O-])cc1OC | 85.7% (active)
C/C(=N\NC(=O)c1ccc(F)cc1)c1ccccn1 | 106% (active)
CCc1nnc(NC(=O)c2ccc(Cl)c(S(=O)(=O)N3CCc4ccccc4C3)c2)s1 | 31.8%
Cc1ccc2c(c1)[nH]c1c(N3CCN(Cc4ccccc4)CC3)ncnc12 | 72.7% (active)
CCn1cc([N+](=O)[O-])c(C(=O)N2N=C(c3ccc4ccccc4c3)CC2c2cc(Br)ccc2O)n1 (configuration not stated) | -56.7%
O=C(O)CCC(=O)Nc1cccc(-c2csc(-c3ccccc3)n2)c1 | 41.9%
Cc1cc(C(=O)NC2CCCc3c2cnn3-c2cccc(C)c2C)n(C)n1 (configuration not stated) | 56.4% (active)
O=C(NC(NC(=S)Nc1ccc(Cl)cc1Cl)C(Cl)(Cl)Cl)c1cccc([N+](=O)[O-])c1 (configuration not stated) | 95.7% (active)
COCCN(C(=O)CCl)C(C(=O)NC1CCCCC1)c1ccccc1C (configuration not stated) | 56.7% (active)
COc1ccc(CNC(=O)c2ccc3ccccc3n2)cc1OC | 38%
O=C(NC(=S)N(CCCCO)C1CCCCC1)c1sc2ccccc2c1Cl | 104% (active)
COc1cc(S(=O)(=O)n2cnc(C)c2)ccc1Br | -6%
Cn1nc([N+](=O)[O-])nc1Sc1cccc2cccnc12 | 31.7%
Cc1ccccc1Cn1c(C)nc2ccccc21 | 32%
COc1cccc(/C=N/NC(=O)CNC(=O)/C=C\c2ccccc2)c1O | 82.6% (active)
O=C(CN1C(=O)c2cccnc2Oc2ccc(Cl)cc21)NCCCc1ccccc1 | 12%
Cn1nccc1C(=O)N/N=C/c1c(O)ccc2ccccc12 | 66.6% (active)
Cc1ccc(-c2nn(-c3ccccc3)cc2/C=N/NC(=O)c2ccc(Br)o2)cc1 | 95.5% (active)
O=C(N/N=C(\c1ccccc1)c1cccnc1)c1cccc(F)c1 | 102% (active)
CCCC(=O)NC(c1cccs1)c1cc([N+](=O)[O-])c2cccnc2c1O (configuration not stated) | 71.3% (active)

SMILES | inhibition
O=[N+]([O-])c1ccc(N/N=C/c2sc(N3CCOCC3)nc2-c2ccccc2)c(S(=O)(=O)Nc2ccc(Cl)cc2)c1 | 60.9% (active)
COC(=O)/C(=C\c1cc(OC)c(OC)c(OC)c1)c1nc2ccccc2[nH]1 | -13.3%
COc1cccc(C(=O)Nc2ccc3nc(N4CCN(c5ncccn5)CC4)cc(C)c3c2)c1OC | 101% (active)
CCOc1cc(/C=C2\CCC/C(=C\c3cc(Cl)c(O)c(OCC)c3)C2=O)cc(Cl)c1O | 87.7% (active)
O=C(N/N=C/c1ccc([N+](=O)[O-])s1)c1ccncc1 | 45.8%
O=C1C(=O)c2ccc(-c3ccccc3)cc2-c2ccccc21 | 102% (active)
O=C(Nc1nnc(-c2ccc3c(c2)OCCO3)o1)c1ccc(Cc2ccccc2)cc1 | 105% (active)
COC(=O)c1ccccc1NC(=O)C1CCCN(S(=O)(=O)c2ccc(F)cc2)C1 (configuration not stated) | 21.7%
C=CC[n+]1c(-c2ccc(Cl)cc2Cl)csc1Nc1ccc(NC(C)=O)cc1 | 64% (active)
Cn1c(=NC(=O)CCl)sc2ccccc21 | 37.1%
O=S(=O)(Nc1cccc(-c2cn3cccnc3n2)c1)c1ccc(-c2ccccc2)cc1 | 20.8%
O=C(Nc1ccc(F)cc1)Nc1ccc(N2CCCC2)c(S(=O)(=O)Nc2ccccc2Cl)c1 | 35.1%
CC1CCc2sc3ncnc(N4CCOCC4)c3c2C1 (configuration not stated) | 29.3%
CCn1c(=O)c2c(cnn2C)c2ccccc21 | 81.7% (active)
COc1ccc(-c2cc(=O)oc3c(C)c(OC(=O)c4cccs4)ccc23)cc1 | 63.9% (active)
COc1ccc2cc3c(N)nn(C(=O)c4ccccc4[N+](=O)[O-])c3nc2c1 | 79.5% (active)
CCC(C)c1ccc(C(C)NC(=S)NC2CCCCC2)cc1 (configuration not stated) | 21.1%
CCn1c(/C=C/c2cc(Br)ccc2O)nc2ccccc2c1=O | -6.3%
OCCCNc1ncnc2scc(-c3ccc(Cl)cc3)c12 | 78.5% (active)
O=C(Nc1nnc(-c2cccs2)o1)c1cccc(Oc2ccccc2)c1 | 103% (active)
C=CCNc1ncnc2ccc(Br)cc12 | 25.1%
CCc1cccc(C)c1NS(=O)(=O)c1cccs1 | -2.7%
O=C(N/N=C/c1ccccc1O)c1cccc2ccccc12 | 99.3% (active)
CCN(c1ccc(OC)cc1)c1ncnc2nc[nH]c12 | 86.3% (active)
COC(=O)c1sc(NC(=O)c2cc(-c3ccccc3)nc3ccccc23)c(C#N)c1C | 75.2% (active)

SMILES | inhibition
COCCNC(=S)N(CCc1c(C)[nH]c2ccc(C)cc12)Cc1cc(OC)c(OC)c(OC)c1 | 19.3%
CC1=C(C(=O)NC2CCCc3c2cnn3-c2ccc(F)cc2F)OCCO1 (configuration not stated) | 40.2%
COc1cccc(NC(=O)Nc2nc(-c3ccc(OC)c(OC)c3)cs2)c1 | 100% (active)
O=C1NC(=S)S/C1=C\c1cc2ccccc2nc1N1CCCCC1 | 42%
CCN(Cc1ccncc1)C(=O)CC1C(=O)NCCN1Cc1ccc(F)c(F)c1 (configuration not stated) | 1.3%
Cn1cc([N+](=O)[O-])c(C(=O)Nc2nc(-c3ccc(Cl)cc3)cs2)n1 | 43.8%
Cc1ccccc1NC1=C/C(=N\S(=O)(=O)c2ccc(C(=O)O)cc2)c2ccccc2C1=O | 104% (active)
Cc1ccc2nc(NC(=O)CSCC(=O)OCC(=O)c3ccc(Br)cc3)sc2c1 | 75.2% (active)
Cc1cc(-c2ccc(C)c(S(=O)(=O)N3CCN(c4ccc([N+](=O)[O-])cc4)CC3)c2)on1 | 16.8%
Cc1nc(C2CCC3C4CCC5=CC(=O)CC[C@]5(C)C4CC[C@]23C)cs1 (some centres not stated) | 34.9%
COc1ccc(-c2cncnc2-c2ccc(OC)cc2O)cc1 | 79.8% (active)
CC(C)CC(=O)/C(=C\c1ccc(Cl)cc1Cl)n1cncn1 | 64.5% (active)
CC(C)c1ccc(-c2nnn(CCC(=O)O)n2)cc1 | 49.4%
S=C(Nc1ccc(Oc2ccccc2)cc1)N1CCN(c2ccccn2)CC1 | 21%
CCCc1nc(SCC(=O)N2CCC(Cc3ccccc3)CC2)c2c(=O)n(C)c(=O)n(C)c2n1 | -11.3%
CCOC(=O)N1CCN(C(=O)c2ccc(Oc3ccc([N+](=O)[O-])cc3)cc2)CC1 | -11.6%
CCn1c(NC(=O)/C=C/c2ccc(F)cc2)nc2ccccc21 | 0%
O=C(Nc1sc2c(c1C(=O)O)CCCC2)c1ccc(Cl)cc1 | 29.8%
COc1cccc(N=Nc2ccc(O)c3ncccc23)c1 | 61% (active)
O=C(O)c1ccc(N/N=C/c2ccc3nccnc3c2)cc1 | 48.6%
Cc1ccc(Cl)c(NC(=O)COC(=O)c2ccccc2C(=O)c2ccc(Cl)c([N+](=O)[O-])c2)c1Cl | 84.2% (active)
Cc1ccc(NC(=O)Nc2nnc(-c3ccncc3)s2)cc1C | 43.3%
